Assay outcomes: PubChem BioAssay, National Center for Advancing Translational Sciences (NCATS)
The sample as a whole holds a higher share of hits than the screen did.
CXXC DNA block – blocks binding of human MLL CXXC domain to DNA; hit rate 0.037% among 290,000; MLL-CXXC / FITC-HOXA9 DNA fluorescence polarization; Potency, µM (series often up to 115 µM), without a hit: at the top dose activity change, negative = inhibition, hits mostly inhibitors; active = well fitted inhibition curve with a large enough effect in the polarisation, with a control signal flat, not every such curve was filed as active; inconclusive = small, poorly fitted or top-dose-only effect, or effect the other way, or a change in a side signal; inactive = no such curve, though single readings can be large or run the other way; the % refers to the polarisation; also: potency is read from the fitted curve at half-maximal effect
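Purified MLL-CXXC (added from a 7 uM solution) was preincubated 5 min at ambient with pinned compounds in 50 mM Tris-HCl pH 7.5, 50 mM NaCl, 1 mM DTT, 0.05% BSA. Fluorescein-labeled HOX-A9 DNA (50 nM solution) followed, 30 min, then polarization read.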
Menin-MLL FL inh – inhibitors of human menin-MLL interaction, wild-type MLL peptide | Fluorescence polarization, fluorescein-MLL peptide displacement from menin | FP activity change, % at 61.4 µM | 290,000 tested, under 10 active; active = well fitted curve in the direction sought with a large enough effect in the polarisation, not every such curve was filed as active; inconclusive = small, poorly fitted or top-dose-only effect, or effect the other way, or a change in a side signal; inactive = no such curve, though single readings can be large or run the other way; the % refers to the polarisation; also: % of control where 0% means no effect
ClpP mod – qHTS Assay for Activators of ClpP; ATP-dependent Clp protease proteolytic subunit (Bacillus subtilis (strain 168)), P80244; purified B. subtilis ClpP, FRET peptide cleavage, 20 min; Potency, µM (doses to about 57.5 µM), inactives show at the top dose activity change, negative = active; hit rate 1.9% among 340,000; AID 651965, 2013; active = well fitted falling curve with a large enough effect; inconclusive = small, poorly fitted or top-dose-only effect; inactive = no such curve, though single readings can be large or run the other way; also: potency is read from the fitted curve at half-maximal effect; the source files actives as falling curves though it sought activators and does not explain the sign; nearly all actives have a fitted effect of over 65% in size
Target sequence (P80244 whole entry, looked up): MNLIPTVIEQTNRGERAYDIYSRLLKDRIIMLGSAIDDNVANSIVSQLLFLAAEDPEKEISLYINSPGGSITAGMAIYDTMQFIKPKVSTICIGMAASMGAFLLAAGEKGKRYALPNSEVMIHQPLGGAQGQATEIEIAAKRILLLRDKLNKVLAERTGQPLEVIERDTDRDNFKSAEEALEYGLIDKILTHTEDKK
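FRET quenching reversal measured ClpP activation: 10 microg/mL B. subtilis ClpP at pH 8 with the FRET-FV decapeptide, read at 430 nm after 320 nm excitation. The 20-min minus 0-min signal was scaled between DMSO/no-enzyme wells and ADEP (5.8 microM final).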
p53 reactivator – mutant p53 re-activation in reporter cells. H1299 p53-A138V BP100-luciferase reporter, luminescence, 24 h. Potency, µM (top dose mostly 92.2 µM), for inactives: at the highest dose activity change, positive = activation, usual class: activators. hit rate 0.063% among 320,000. AID 504706; active = well fitted activation curve with a large enough effect; inconclusive = small, poorly fitted or top-dose-only effect; inactive = no such curve, though single readings can be large or run the other way; also: potency is read from the fitted curve at half-maximal effect; % of control where 0% means no effect; nearly all actives have a fitted effect of over 45% in size
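H1299 (p53-null), stable ts p53-A138V + BP100-Luc; 1000 cells/well, Opti-MEM/10% FBS; cpd 4 pt, 1:5; 24 h, 37 deg C, 5% CO2; detection reagent 10 min RT; luminescence.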
Menin MLL FP TR – inhibitors of human menin-MLL interaction, mutant MLL peptide; hit rate 0.23% among 270,000; Menin + Texas Red MLL mutant peptide, fluorescence polarization; O00255; Potency, µM (top dose mostly 61.6 µM), inactives show at the highest dose FP activity change, negative = inhibition, most hits filed as inhibitors; AID 1768; active = well fitted inhibition curve with a large enough effect in the polarisation, with a control signal flat, not every such curve was filed as active; inconclusive = small, poorly fitted or top-dose-only effect, or effect the other way, or a change in a side signal; inactive = no such curve, though single readings can be large or run the other way; the % refers to the polarisation; also: potency is read from the fitted curve at half-maximal effect; % of control where 0% means no effect
* hit, by the source's call; ? = inconclusive; nt = no result shown; [ ] = remark or other dose.

SMILES	CXXC DNA block	Menin-MLL FL inh	ClpP mod	p53 reactivator	Menin MLL FP TR
CCOC(=O)c1cc2c(s1)-c1ccccc1CC2	-5%	5	?	17%	0%
Cc1nc2c(C(=O)NCc3ccc4c(c3)OCO4)c[nH]n2c(=O)c1Cl	0%	0	32µM*	-8%	92%
COc1cc2cc(CN(Cc3nnnn3C3CCCC3)C3CCCC3)c(=O)[nH]c2cc1OC	-7%	1	nt	-7%	6%
CCOC(=O)c1c(NC(=O)Cn2nnc(-c3ccc(Cl)cc3)n2)sc(C)c1C	-6%	2	25µM*	-9%	0%
c1ccc(-c2cn3c(n2)-c2ccccc2C3)cc1	14%	5	14µM*	38%	10%
O=C(NCc1ccc(C(F)(F)F)cc1)c1ccc(-c2ccc(F)c(F)c2)c2ccoc12	nt	nt	28µM*	nt	nt
CCn1c(=O)c(C(C)=O)c(O)c2ccccc21	1%	1	-2%	-1%	1%
CCCCOC(=O)Nc1nnc(/C=C/c2ccc(OC)cc2)s1	7%	1	32µM*	-4%	13%
O=C1c2ccccc2NC(c2ccc(OCc3ccccc3)c(OCc3ccccc3)c2)N1Cc1ccco1 (stereo not given)	nt	nt	4%	nt	nt
Cc1nc2ccccc2c2oc(C(=O)NCCN3CCCCC3C)cc12 (stereo not given)	5%	1	4%	-26%	-23%
CC=Cc1cc2c(c(=O)o1)C(=O)C(O)C(C)O2 (stereo not given)	nt	nt	13µM*	nt	nt
Cc1ccc(CNC(=O)c2ccc3c(c2)NC(=O)C(CS(=O)(=O)Cc2cccc(F)c2)N3)cc1 (stereo not given)	nt	nt	4%	nt	nt
O=S(=O)(NCCCCNS(=O)(=O)c1cccc2cccnc12)c1cccc2cccnc12	nt	nt	0%	nt	nt
Cc1ccnc(NC(=O)C2CCN(S(=O)(=O)c3ccc(Cl)c(C(F)(F)F)c3)CC2)c1	nt	nt	32µM*	18%	nt
Cc1c(C(=O)NCc2cccc(Cl)c2)sc2nc[nH]c(=O)c12	nt	nt	22µM*	nt	nt
COCC(=O)N(Cc1cc2cc(OC)ccc2[nH]c1=O)c1ccc(C)cc1	-11%	0	25µM*	-7%	-11%
c1csc(Cn2c(-c3cccs3)nc3ccccc32)c1	-3%	1	32µM*	6%	-20%
Cc1ccccc1NC(=O)Nc1nnc(N2CCCCCC2)s1	nt	nt	0%	nt	nt
COc1cc2c(N3CCOCC3)cc(O)c(CC(=O)Nc3ccccc3)c2cc1OC	12%	-15	28µM*	5%	1%
FC(F)(F)c1nnc2sc(-c3cccs3)nn12	-7%	-2	28µM*	-2%	5%
COc1ccc(N2CCN(c3ccc(NC(=O)C4CCCCC4)cc3C#N)CC2)cc1	9%	-3	28µM*	-4%	?
CC(C)CCNC(=O)COc1ccc2c3c(c(=O)oc2c1)CCC3	-2%	1	10µM*	-2%	14%
COc1ccc2c(c1)c1c(c(=O)n(Cc3ccccc3)c(=O)n1CC(=O)Nc1ccccc1OC)n2C	nt	nt	20µM*	nt	nt
O=C(O)CCC(=O)N1N=C(c2cccs2)CC1c1cn(-c2ccccc2)nc1-c1ccccc1 (stereo not given)	-2%	1	14µM*	-3%	-5%
O=c1[nH]c(SCc2ccccc2)ncc1S(=O)(=O)c1ccccc1	nt	nt	-2%	nt	nt
SMILES	CXXC DNA block	Menin-MLL FL inh	ClpP mod	p53 reactivator	Menin MLL FP TR
C[N+]1(CC(=O)c2ccc3c(c2)CCCC3)CCOCC1	nt	nt	5%	nt	nt
CCCc1c(O)c2ccccc2n(-c2ccccc2)c1=O	0%	0	5.6µM*	4%	nt
CC(/C=C/C=C(\C)C(=O)O[C@@H]1O[C@H](CO[C@@H]2O[C@H](CO)[C@@H](O)[C@H](O)[C@H]2O)[C@@H](O)[C@H](O)[C@H]1O)=C\C=C\C=C(C)\C=C\C=C(/C)C(=O)O[C@@H]1O[C@H](CO[C@@H]2O[C@H](CO)[C@@H](O)[C@H](O)[C@H]2O)[C@@H](O)[C@H](O)[C@H]1O	2%	2	nt	nt	-2%
O=C(C[n+]1csc2ccccc21)c1ccc(I)cc1	nt	nt	2%	nt	nt
Cc1nc2cc(C(=O)O)ccc2s1	-7%	0	-4%	?	-7%
CCOC(=O)c1c(C)[nH]c(C(=O)OC(C(=O)N(C)C)c2ccccc2)c1C (stereo not given)	nt	nt	-1%	nt	nt
Cc1ccccc1NS(=O)(=O)c1ccc(OCC(=O)NCc2ccco2)cc1	2%	2	-2%	-6%	3%
